# Reference: PubChem BioAssay
# Target: Alpha-bungarotoxin (Bungarus multicinctus) (UniProt P60615)
# Assay: alpha-bungarotoxin binders on microarray, profiling panel, artefact control for SMM control protein annotation, biochemical, small-molecule microarray, Alexa647 label, 635/667 nm fluorescence (AID 1117)
# Conditions: alpha-BTX-A647 binding fluorescence, higher = more signal
# Chain of Alpha-bungarotoxin (Bungarus multicinctus) (P60615 whole entry, looked up): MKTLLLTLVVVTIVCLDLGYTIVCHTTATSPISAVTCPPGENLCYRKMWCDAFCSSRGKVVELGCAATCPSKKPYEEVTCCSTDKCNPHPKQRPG
row,Structure (SMILES),composite z-score
1,Cc1ccc(S[C@]2(C(=O)NC(C)C)CC(=O)N(C3Cc4ccccc4C3)[C@@H]2c2ccc(CO)cc2)cc1,1.12
2,[N-]=[N+]=NCc1ccccc1C[C@]1(C(N)=O)N=C(c2ccc(OCCCO)cc2)O[C@H]1c1ccccc1CN=[N+]=[N-],1.56
3,C[N+](C)(C)CCCC[C@@H]1NC(=O)[C@H]2C[C@@H](C(=O)NCc3ccc(F)cc3)[C@@H](c3cccc(OCCO)c3)N2C1=O,1.15
4,C=CCC(OC(C)=O)[C@@H]1[C@@H](N(Cc2ccc(-c3ccccc3)cc2)C(=O)c2ccc(-c3ccccc3)cc2)c2cc(OCCCO)ccc2N1C(=O)Cc1ccc(OC)cc1 (stereo partly specified),0.265
5,CO[C@@H]1COC(=O)CC=C[C@@H](C)[C@H](OC)COC(=O)CC=C[C@H]1C,-0.587
6,O=C(NCc1ccccc1)[C@@]1(CCS(=O)(=O)c2ccccc2)COC(c2ccc(OCCCO)cc2)=N1,3.73
7,C=C(CCCC)/C(=C/C[C@@H](OC(=O)c1ccncc1)c1cccc(OCCO)c1)c1cc(C(=O)OC)ccc1OC,1.21
8,CC(C)[Si]1(C(C)C)OCc2cc(C3CC3)nc(-c3ccccc3)c21,-0.249
9,C=CCOC(=O)[C@@H]1[C@H]2C(=O)O[C@H](c3ccccc3)[C@H](c3ccccc3)N2[C@H](c2ccc(OCCOC(=O)[C@H]3C[C@H]4C(=O)N[C@@H](CCCCNC(C)=O)C(=O)N4[C@H]3c3ccc(O)cc3)cc2)[C@@]12C(=O)Nc1ccc(I)cc12,1.07
10,CC(C)N1CC=CC23O[C@@H]4/C=C\CCCOC(=O)C4[C@H]2C(=O)N(CCCCCO)[C@@H]3C1=O (stereo partly specified),-2.08
11,O=C1O[C@@H](c2ccccc2)[C@@H](c2ccccc2)N2[C@@H](c3ccc(OCCO)cc3)[C@]3(C(=O)Nc4ccc(C#CCCO)cc43)[C@@H](C(=O)N3CCN(c4ncccn4)CC3)[C@H]12,1.75
12,COC(=O)[C@@]1(Cc2ccc(OC)cc2)[C@H]2c3cc(C(=O)N(C)C)n(CCc4ccc(OC)c(Br)c4)c3C[C@H]2CN1C(=O)c1ccccc1,1.98
13,CSCC[C@@H]1NC(=O)CC=C[C@@H](C)COC(=O)[C@H](CCSC)NC(=O)CC=C[C@@H](C)COC1=O,-0.222
14,CO[C@@H]1COC(=O)CC=C[C@H](C)COC(=O)[C@H](Cc2ccccc2)NC(=O)CC=C[C@H]1C,-1.36
15,CC(C)(C)OC(=O)CC[C@]1(C(=O)NCCN2CCOCC2)N=C(c2ccc(OCCCO)cc2)O[C@H]1c1ccccc1CN=[N+]=[N-],2.01
16,CO[C@H]1O[C@H](CO)[C@@H](OC(=O)Nc2ccc3c(c2)OCO3)[C@H](OC(=O)Nc2ccccc2)[C@@H]1OC(=O)Nc1ccccc1,0.902
17,CCc1cccc(NC(=O)O[C@H]2[C@H](OC(=O)Nc3ccccc3)[C@@H](OC(=O)Nc3ccccc3)[C@@H](OC)O[C@@H]2CO)c1,1.2
18,CC(C)(C)OC(=O)CC[C@@]1(C(=O)NCc2ccccc2)N=C(c2ccc(OCCCO)cc2)O[C@@H]1c1ccccc1,2.97

row,Structure (SMILES),composite z-score
1,C=CCNC(=O)[C@H]1[C@@H]2C(=O)O[C@@H](c3ccccc3)[C@@H](c3ccccc3)N2[C@@H](c2ccccc2OCCO)[C@]12C(=O)N(C(=O)OCCOC)c1ccc(C#CCNC(N)=O)cc12,1.81
2,CC(=O)NCCCC[C@@H]1NC(=O)[C@@H]2C[C@H](C(=O)NCCCCCCN(C)C)[C@H](c3ccc(O)cc3)N2C1=O,1.65
3,CCCC=C(CCC)[C@@H](NC(=O)c1ccccc1)c1ccccc1,-0.445
4,C=CCC(OC(C)=O)[C@@H]1[C@@H](N(Cc2ccc(-c3cccc(C(F)(F)F)c3)o2)C(=O)Cc2ccc(F)cc2)c2cc(OCCCO)ccc2N1C(=O)c1ccc(-c2ccccc2)cc1 (stereo partly specified),-0.227
5,CO[C@H]1COC(=O)[C@@H](C)NC(=O)CC=C[C@@H](C)[C@H](OC)COC(=O)CC=C[C@@H]1C,-1.47
6,COc1ccc([Si](C)(C)[C@H]2[C@H](CCO)O[C@@]3(C(=O)N(Cc4ccccc4)c4ccc(N5C(=O)c6cccc7cccc5c67)cc43)[C@@H]2C)cc1,0.524
7,O=C/C=C/c1ccc(/C=C/c2ccccc2)cc1,0.129
8,O=C(CS)NCCCCCNC(=O)[C@H]1C[C@H]2C(=O)N3CCC[C@H]3C(=O)N2[C@H]1c1ccc(O)cc1,-1.3
9,CO[C@H]1COC(=O)[C@H](C)NC(=O)CC=C[C@@H](C)[C@H](NS(=O)(=O)c2ccc(C)cc2)COC(=O)CC=C[C@@H]1C,-0.555
10,O=C1C[C@@](C(=O)NC2CC2)(c2ccc([N+](=O)[O-])cc2)[C@@H](c2ccc(CO)cc2I)N1CC12CC3CC(CC(C3)C1)C2,0.905
11,CO[C@H]1O[C@H](CO)[C@@H](OC(=O)CCc2ccccc2)[C@@H]2OC(=O)[C@H](Cc3cccc(Br)c3)C/C=C/C[C@@H](Cc3cccc(Br)c3)C(=O)O[C@@H]12,2.14
12,Cc1ccc(S[C@]2(C(=O)NCCCN(C)C)CC(=O)N(C3CCCCC3)[C@@H]2c2ccc(CO)cc2I)cc1,-0.693
13,COc1cccc([C@H]2N[C@H](C(=O)O)CC[C@@H]2C)c1,0.396
14,O=C1O[C@H](c2ccccc2)[C@H](c2ccccc2)N2[C@H]1[C@@H](C(=O)NC[C@H](O)c1ccccc1)[C@]1(C(=O)Nc3ccc(C#CC4(O)CCCCCC4)cc31)[C@H]2c1ccc(OCCO)cc1,1.41
15,CCCC[C@@H]1C[C@H]1[C@@H](NC(=O)c1cccs1)c1ccc(Cl)cc1,-1.37
16,Cc1ccc(N2C(=O)c3ccccc3[C@@H](C(=O)NCC(F)(F)F)[C@@H]2c2ccc(CO)cc2)nc1,-1.81
17,COCCOC(=O)N1C(=O)[C@@]2(c3cc(C#CCNC(N)=O)ccc31)[C@H](c1ccc(OCCO)cc1)N1[C@H](c3ccccc3)[C@H](c3ccccc3)OC(=O)[C@H]1[C@@H]2C(=O)Nc1nc2ccccc2s1,1.37
18,O=C1c2ccccc2[C@](Cc2ccccc2I)(C(=O)O)[C@H](c2ccc(CO)cc2)N1C1CCCCC1,1.53
